Measurements published in ChEMBL document CHEMBL2218924, “A broad activity screen in support of a chemogenomic map for kinase signalling research and drug discovery” (Biochem J, 2013).

Target: T1, Mitogen-activated protein kinase kinase kinase 7 (Homo sapiens) (UniProt O43318)
T1 sequence (whole entry): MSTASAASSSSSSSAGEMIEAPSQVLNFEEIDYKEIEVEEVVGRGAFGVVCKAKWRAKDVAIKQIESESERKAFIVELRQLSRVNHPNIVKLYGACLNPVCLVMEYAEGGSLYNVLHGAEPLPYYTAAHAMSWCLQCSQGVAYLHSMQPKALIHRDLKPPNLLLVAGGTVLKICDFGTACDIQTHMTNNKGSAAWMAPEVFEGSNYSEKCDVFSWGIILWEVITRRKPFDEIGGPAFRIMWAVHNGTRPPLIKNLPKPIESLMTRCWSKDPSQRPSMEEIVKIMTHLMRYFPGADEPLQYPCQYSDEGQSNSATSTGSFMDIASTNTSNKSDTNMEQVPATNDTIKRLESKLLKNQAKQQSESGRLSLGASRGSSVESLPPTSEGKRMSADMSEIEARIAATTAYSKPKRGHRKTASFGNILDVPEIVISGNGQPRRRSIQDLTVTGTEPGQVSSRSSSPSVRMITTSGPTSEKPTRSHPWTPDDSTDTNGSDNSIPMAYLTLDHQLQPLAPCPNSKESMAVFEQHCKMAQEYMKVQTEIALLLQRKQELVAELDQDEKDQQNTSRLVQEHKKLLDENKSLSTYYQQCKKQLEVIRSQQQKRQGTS
Conditions: at 10 µM

Going from `CO[C@H]1[C@@H](OC)C[C@H](C)[C@@H](OC)C2=CC(=O)C=C(NC(=O)/C(C)=C/C=C/[C@H](OC)[C@@H](OC(N)=O)/C(C)=C/[C@@H]1C)C2=O` to `CO[C@H]1C[C@@H]2CC[C@@H](C)[C@@](O)(O2)C(=O)C(=O)N2CCCC[C@H]2C(=O)O[C@H]([C@H](C)C[C@@H]2CC[C@@H](O)[C@H](OC)C2)CC(=O)[C@H](C)/C=C(\C)[C@@H](O)[C@@H](OC)C(=O)[C@H](C)C[C@H](C)/C=C/C=C/C=C/1C`, the residual activity falls from 94% to 82%.

Compared with `O=C1NC(=O)c2c1c1c3ccccc3[nH]c1c1[nH]c3cc(Br)ccc3c21`, `O=Nc1c(-c2c(O)[nH]c3ccccc23)[nH]c2ccccc12` is lower in residual activity: 84% for the first, 71% for the second.

Compared with `CCC(=O)Nc1ccc2ncnc(Nc3cccc(Br)c3)c2c1`, `CC#CC(=O)Nc1cc2c(Nc3ccc(F)c(Cl)c3)ncnc2cn1` is higher in residual activity: 90% for the first, 96% for the second.

First: CC(C)n1cnc2c(NCc3ccccc3)nc(NCCCO)nc21
Second: CC(C)n1cnc2/c(=N/c3cccc(Cl)c3)nc(NCCO)[nH]c21
The residual activity of the first is higher: 92% for the first, 24% for the second.

Going from `CCN(CC)C(=O)c1ccc(Nc2nc(OCC3CCCCC3)c3nc[nH]c3n2)cc1` to `COc1cc2ncnc(N3CCN(C(=O)Nc4ccc(Oc5ccccc5)cc4)CC3)c2cc1OC`, the residual activity rises from 7% to 82%.

Compared with `COc1ccc(C(=O)Nc2sc3c(c2C(N)=O)CCCC3)cc1OC`, `COc1cc2ncnc(Nc3ccc(O)c(Br)c3)c2cc1OC` is lower in residual activity: 86% for the first, 62% for the second.

`CN(C)c1ccc(/C=C2\C(=O)Nc3ccccc32)cc1` and `O=C1Nc2cc(Br)ccc2/C1=C1/Nc2ccccc2/C1=N\O` are the same in residual activity: 81% for the first, 81% for the second.

First: O=[N+]([O-])c1ccc(-c2nc(-c3ccc(F)cc3)c(-c3ccncc3)[nH]2)cc1
Second: NC(=O)c1ccc2[nH]c(-c3ccc(Oc4ccc(Cl)cc4)cc3)nc2c1
The residual activity of the first is higher: 91% for the first, 81% for the second.

`Cc1cc2ncc(-c3ccccc3)nc2cc1C` and `COc1cc2ncnc(Nc3ccc(Oc4ccccc4)cc3)c2cc1OC` are the same in residual activity: 95% for the first, 95% for the second.

Going from `Nc1ccc2ncnc(NCCc3ccc(Oc4ccccc4)cc3)c2c1` to `Nc1cccc(-c2cc3c(Oc4cccc(O)c4)ncnc3[nH]2)c1`, the residual activity falls from 72% to 8%.

Going from `O=C1NC(=O)/C(=C/c2ccc3c(c2)OC(F)(F)O3)S1` to `O=C1NC(=O)/C(=C\c2ccc3nccnc3c2)S1`, the residual activity rises from 88% to 93%.

First: O=C(O)c1ccc2c3c1cccc3c(=O)n1c3ccccc3nc21
Second: COc1cccc(-c2cc(=O)c3ccccc3o2)c1N
The residual activity of the first is lower: 41% for the first, 98% for the second.

Going from `Cc1ccc(S(=O)(=O)/C=C/C#N)cc1` to `Cc1ccc(NC2=CC(=O)c3sc(C)nc3C2=O)cc1`, the residual activity rises from 88% to 89%.

Going from `CC(=O)c1ccc(N2CCOCC2)cc1O` to `O=c1cc(-c2cccc3c2Sc2ccccc2S3)oc(N2CCOCC2)c1`, the residual activity falls from 90% to 89%.

Going from `N#CCCc1ccc2c(c1)-c1[nH]c3ccc([N+](=O)[O-])cc3c1CC(=O)N2` to `Oc1n[nH]c2nnc(-c3c(-c4ccccc4)nn4ccccc34)cc12`, the residual activity rises from 21% to 74%.

First: O=C(Nc1cccc(Nc2nccc(Nc3cccc(C(F)(F)F)c3)n2)c1)C1CC1
Second: O=C(Nc1cccc(Nc2cc(Nc3cccc(C(F)(F)F)c3)ncn2)c1)C1CC1
The residual activity of the first is higher: 99% for the first, 95% for the second.

Compared with `C[C@@H](N)[C@H]1CC[C@H](C(=O)Nc2ccncc2)CC1`, `CCN(CC)CCCCN1c2ccccc2Oc2ccc(Cl)cc21` is lower in residual activity: 113% for the first, 90% for the second.

Work on `Nc1n[nH]c2nnc(-c3c(-c4ccccc4)nn4ccccc34)cc12` yielded a residual activity of 77%.

Target: T2, Serine/threonine-protein kinase TAO1 (Homo sapiens) (UniProt Q7L7X3)
T2 sequence (whole entry): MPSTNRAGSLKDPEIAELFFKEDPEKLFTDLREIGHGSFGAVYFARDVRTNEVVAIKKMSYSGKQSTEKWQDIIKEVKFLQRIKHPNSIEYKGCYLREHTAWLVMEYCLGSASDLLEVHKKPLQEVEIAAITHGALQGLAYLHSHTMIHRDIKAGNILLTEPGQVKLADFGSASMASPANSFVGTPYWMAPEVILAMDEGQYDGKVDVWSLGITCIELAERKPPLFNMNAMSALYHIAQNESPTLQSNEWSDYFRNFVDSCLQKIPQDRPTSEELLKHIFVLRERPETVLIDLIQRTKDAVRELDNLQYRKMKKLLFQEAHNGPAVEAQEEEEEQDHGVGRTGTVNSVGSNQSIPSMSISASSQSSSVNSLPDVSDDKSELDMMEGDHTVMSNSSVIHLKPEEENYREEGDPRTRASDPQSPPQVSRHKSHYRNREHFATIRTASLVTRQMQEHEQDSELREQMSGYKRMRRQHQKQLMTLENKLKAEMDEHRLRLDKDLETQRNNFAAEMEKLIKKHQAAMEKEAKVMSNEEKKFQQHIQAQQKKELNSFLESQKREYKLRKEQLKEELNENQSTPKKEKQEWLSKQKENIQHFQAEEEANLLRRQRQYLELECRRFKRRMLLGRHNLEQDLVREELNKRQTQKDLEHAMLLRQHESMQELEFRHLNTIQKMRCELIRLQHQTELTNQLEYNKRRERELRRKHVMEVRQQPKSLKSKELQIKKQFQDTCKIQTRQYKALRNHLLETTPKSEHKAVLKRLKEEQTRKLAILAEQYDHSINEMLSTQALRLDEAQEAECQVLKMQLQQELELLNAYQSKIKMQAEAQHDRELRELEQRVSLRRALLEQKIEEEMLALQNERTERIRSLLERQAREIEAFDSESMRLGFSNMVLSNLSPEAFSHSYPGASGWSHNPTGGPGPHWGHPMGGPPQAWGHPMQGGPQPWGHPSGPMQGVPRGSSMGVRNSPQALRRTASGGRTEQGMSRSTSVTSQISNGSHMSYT
Conditions: at 1 µM

Compared with `CO[C@H]1[C@@H](OC)C[C@H](C)[C@@H](OC)C2=CC(=O)C=C(NC(=O)/C(C)=C/C=C/[C@H](OC)[C@@H](OC(N)=O)/C(C)=C/[C@@H]1C)C2=O`, `CO[C@H]1C[C@@H]2CC[C@@H](C)[C@@](O)(O2)C(=O)C(=O)N2CCCC[C@H]2C(=O)O[C@H]([C@H](C)C[C@@H]2CC[C@@H](O)[C@H](OC)C2)CC(=O)[C@H](C)/C=C(\C)[C@@H](O)[C@@H](OC)C(=O)[C@H](C)C[C@H](C)/C=C/C=C/C=C/1C` is higher in residual activity: 98% for the first, 102% for the second.

First: O=C1NC(=O)c2c1c1c3ccccc3[nH]c1c1[nH]c3cc(Br)ccc3c21
Second: O=Nc1c(-c2c(O)[nH]c3ccccc23)[nH]c2ccccc12
The residual activity of the first is higher: 92% for the first, 83% for the second.

Going from `CCC(=O)Nc1ccc2ncnc(Nc3cccc(Br)c3)c2c1` to `CC#CC(=O)Nc1cc2c(Nc3ccc(F)c(Cl)c3)ncnc2cn1`, the residual activity rises from 96% to 104%.

`CC(C)n1cnc2c(NCc3ccccc3)nc(NCCCO)nc21` and `CC(C)n1cnc2/c(=N/c3cccc(Cl)c3)nc(NCCO)[nH]c21` are the same in residual activity: 87% for the first, 87% for the second.

Going from `CCN(CC)C(=O)c1ccc(Nc2nc(OCC3CCCCC3)c3nc[nH]c3n2)cc1` to `COc1cc2ncnc(N3CCN(C(=O)Nc4ccc(Oc5ccccc5)cc4)CC3)c2cc1OC`, the residual activity rises from 52% to 94%.

Compared with `COc1ccc(C(=O)Nc2sc3c(c2C(N)=O)CCCC3)cc1OC`, `COc1cc2ncnc(Nc3ccc(O)c(Br)c3)c2cc1OC` is lower in residual activity: 97% for the first, 86% for the second.

First: CN(C)c1ccc(/C=C2\C(=O)Nc3ccccc32)cc1
Second: O=C1Nc2cc(Br)ccc2/C1=C1/Nc2ccccc2/C1=N\O
The residual activity of the first is higher: 113% for the first, 68% for the second.

Going from `O=[N+]([O-])c1ccc(-c2nc(-c3ccc(F)cc3)c(-c3ccncc3)[nH]2)cc1` to `NC(=O)c1ccc2[nH]c(-c3ccc(Oc4ccc(Cl)cc4)cc3)nc2c1`, the residual activity falls from 97% to 89%.

First: Cc1cc2ncc(-c3ccccc3)nc2cc1C
Second: COc1cc2ncnc(Nc3ccc(Oc4ccccc4)cc3)c2cc1OC
The residual activity of the first is higher: 109% for the first, 106% for the second.

Compared with `Nc1ccc2ncnc(NCCc3ccc(Oc4ccccc4)cc3)c2c1`, `Nc1cccc(-c2cc3c(Oc4cccc(O)c4)ncnc3[nH]2)c1` is lower in residual activity: 103% for the first, 82% for the second.

Compared with `O=C1NC(=O)/C(=C/c2ccc3c(c2)OC(F)(F)O3)S1`, `O=C1NC(=O)/C(=C\c2ccc3nccnc3c2)S1` is lower in residual activity: 100% for the first, 71% for the second.

First: O=C(O)c1ccc2c3c1cccc3c(=O)n1c3ccccc3nc21
Second: COc1cccc(-c2cc(=O)c3ccccc3o2)c1N
The residual activity of the first is lower: 90% for the first, 99% for the second.

Going from `Cc1ccc(S(=O)(=O)/C=C/C#N)cc1` to `Cc1ccc(NC2=CC(=O)c3sc(C)nc3C2=O)cc1`, the residual activity falls from 94% to 91%.

First: CC(=O)c1ccc(N2CCOCC2)cc1O
Second: O=c1cc(-c2cccc3c2Sc2ccccc2S3)oc(N2CCOCC2)c1
The residual activity of the first is lower: 103% for the first, 107% for the second.

First: N#CCCc1ccc2c(c1)-c1[nH]c3ccc([N+](=O)[O-])cc3c1CC(=O)N2
Second: Oc1n[nH]c2nnc(-c3c(-c4ccccc4)nn4ccccc34)cc12
The residual activity of the first is lower: 58% for the first, 83% for the second.

Going from `O=C(Nc1cccc(Nc2nccc(Nc3cccc(C(F)(F)F)c3)n2)c1)C1CC1` to `O=C(Nc1cccc(Nc2cc(Nc3cccc(C(F)(F)F)c3)ncn2)c1)C1CC1`, the residual activity rises from 95% to 100%.

First: C[C@@H](N)[C@H]1CC[C@H](C(=O)Nc2ccncc2)CC1
Second: CCN(CC)CCCCN1c2ccccc2Oc2ccc(Cl)cc21
The residual activity of the first is lower: 93% for the first, 117% for the second.

`Nc1n[nH]c2nnc(-c3c(-c4ccccc4)nn4ccccc34)cc12` was tested, and the residual activity was 87%.
